In the library only some 10% were active in any assay of this set; here they are far more common.
HPGD block = blocks human HPGD enzyme activity | P15428 | purified HPGD, NADH fluorescence kinetic, PGE2 substrate | Potency, µM, without a hit: top-dose activity change, negative = inhibition, actives largely listed as inhibitors | 150,000 tested, 4.3% active | AID 894; also: potency is read from the fitted curve at half-maximal effect
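20 nM HPGD preincubated 15 min at room temperature with compound in 50 mM Tris-HCl pH 8, 0.01% Tween 20. Started with 1 mM NAD+ and 30 uM prostaglandin E2; NADH fluorescence (360/450 nm) read 5 times over 30-s intervals, last minus first.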
ALDH1A1 inh = ALDH1A1 (human) enzyme inhibition | 220,000 tested, 7.3% active | AID 1030 | Purified ALDH1A1, NADH fluorescence, propionaldehyde substrate | Potency, µM (titrated, usually from 75.3 µM), for the others: at the top dose activity, negative = inhibition, hits mostly inhibitors;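 also: potency is read from the fitted curve at half-maximal effect; plate controls were no enzyme wells and a reference inhibitor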
LMNA splice mod = LMNA splicing modulation | AID 1487 | 200,000 tested, 0.01% active | HeLa LMNA splicing GFP/RFP minigene ratio, 48 h | Potency, µM (top dose mostly 46.1 µM), without a hit: top-dose ratio change, negative = inhibition, hits mostly inhibitors; active = well fitted inhibition curve with a large enough effect in the signal ratio, with a control signal flat, not every such curve was filed as active; inconclusive = small, poorly fitted or top-dose-only effect, or effect the other way, or a change in a side signal; the % refers to the signal ratio; also: potency is read from the fitted curve at half-maximal effect
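Read-out is the ratio of GFP to DsRed2 object intensity, acquired by 488 nm laser-scanning cytometry on HeLa lamin A-EGFP minigene reporter cells. Compound incubation 48 hrs at 37 °C in Opti-MEM with 2% FBS; DMSO 0.5% final.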
PNC inhibitor = perinucleolar compartment assembly inhibition; PC3M PTB-GFP, PNC prevalence imaging, 16 h; hits give low values; activity change (PNC), negative = inhibition, % at 10 µM; 140,000 tested, 3.1% active; AID 2417;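 active = readout at or below -70, meaning at least 70% loss of cells showing the perinucleolar compartment, a nuclear body marking cancer cells; inconclusive = readout between -30 and a set limit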;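 also: plate controls were DMSO wells for no effect and camptothecin positive control wells for full effect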
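Read-out is percentage of cells bearing a perinucleolar compartment, from automated 20x imaging of fixed, Hoechst-stained PC3M PTB-GFP cells. Cells were seeded 4 h, then exposed 16 h to compound (23 nl of library stock) in duplicate plates.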
ALOX12 inhib = inhibitors of human 12-lipoxygenase (ALOX12). P18054. AID 1452. purified 12-hLO, xylenol orange hydroperoxide absorbance. 150,000 tested, 0.12% active. Potency, µM (doses to about 57.1 µM), inactives show top-dose activity change, negative = inhibition, most hits filed as inhibitors; active = well fitted inhibition curve with a large enough effect; inconclusive = small, poorly fitted or top-dose-only effect; also: potency is read from the fitted curve at half-maximal effect; nearly all actives have a fitted effect of over 55% in size
Target sequence (P18054 whole entry, looked up): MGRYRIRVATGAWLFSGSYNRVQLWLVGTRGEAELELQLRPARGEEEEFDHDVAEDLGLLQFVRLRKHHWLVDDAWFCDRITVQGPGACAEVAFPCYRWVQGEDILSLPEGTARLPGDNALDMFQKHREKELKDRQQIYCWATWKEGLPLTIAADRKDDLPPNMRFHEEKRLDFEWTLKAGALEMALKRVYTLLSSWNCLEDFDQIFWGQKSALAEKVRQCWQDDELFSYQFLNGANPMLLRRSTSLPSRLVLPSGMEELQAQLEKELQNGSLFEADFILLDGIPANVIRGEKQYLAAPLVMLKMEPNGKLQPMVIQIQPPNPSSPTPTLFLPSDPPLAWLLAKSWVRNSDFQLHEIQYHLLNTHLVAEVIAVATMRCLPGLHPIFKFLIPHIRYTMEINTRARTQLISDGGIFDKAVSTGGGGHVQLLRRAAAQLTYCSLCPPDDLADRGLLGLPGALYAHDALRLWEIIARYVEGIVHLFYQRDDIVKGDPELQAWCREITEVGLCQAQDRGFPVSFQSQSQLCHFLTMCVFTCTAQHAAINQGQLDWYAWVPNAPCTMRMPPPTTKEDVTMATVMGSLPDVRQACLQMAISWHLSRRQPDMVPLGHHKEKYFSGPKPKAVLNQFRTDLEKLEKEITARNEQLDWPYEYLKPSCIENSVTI
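Hydroperoxide output read as Fe(III)-xylenol orange absorbance, 573-to-405 nm ratio, after 30 min reaction with 40 uM arachidonic acid. Enzyme: 150 nM purified human 12hLO, 15 min compound preincubation; 25 mM Hepes pH 7.0, room temperature.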
* = called active by the depositor; u = inconclusive; x = not tested or not shown; [ ] = dose if it differs, or a comment. Unless noted, calls follow the shape of the dose curve; as a rule, active = well fitted inhibition curve with a large enough effect (not every such curve was filed as active); inconclusive = small, poorly fitted or top-dose-only effect, or another doubt; inactive = no such curve, though single readings can be large or run the other way. Unless noted, % is scaled to controls: 0 for no effect and ±100 for the full control effect.

SMILES	HPGD block	ALDH1A1 inh	LMNA splice mod	PNC inhibitor	ALOX12 inhib
COCCCn1c(SCC(=O)NCc2ccco2)nc2sc3c(c2c1=O)CCC3	x	-1.5%	u	1.4	-7.8%
O=C(C1CC(c2ccccc2O)=NO1)N1CCc2ccccc2C1 (configuration not stated)	15.8µM*	-2.8%	8.3%	20.8	-0.5%
CCOC(=O)C1(CCCc2ccccc2)CCN(C(=O)CCc2cnccn2)CC1	x	3.98µM*	x	x	x
Cc1cnc(CNc2ncnc3ccc(-c4ccccc4C(F)(F)F)cc23)cn1	x	-3.5%	u	x	x
O=S(=O)(c1ccc(N2CCCC2)cc1)C(F)(F)F	-4.9%	-0.8%	u	-23.8	-3.4%
CCn1c(C)c(C(C)=O)c(N2CCN(c3ccc(OC)cc3)CC2)nc1=S	x	25.1µM*	2.7%[46 µM]	x	x
CCC1=C(c2ccc(C)cc2)S(=O)(=O)N=C1N1CCC(C(=O)Nc2ccccc2F)CC1	x	x	-8.3%[46 µM]	x	x
CCc1ccc(NC(=O)CSC2=C(C#N)C(c3ccco3)C3=C(CCCC3=O)N2)cc1 (configuration not stated)	-7.7%	u	-7.2%	-1.4	-6.7%
CC(C)[C@H](Nc1nc(-c2ccccc2)nc2c1oc1ccccc12)C(=O)O	0.2%	1.12µM*	7.3%[0.0737 µM]	7.9	1.3%
COc1ccccc1NS(=O)(=O)c1cccc(NC(=O)c2sc3ccccc3c2Cl)c1	x	-6.1%	x	x	x
O=C(CCC1CCCCC1)NCc1cccs1	10µM*	-7.4%	-4.9%	2.4	3.0%
CCCOc1ccccc1N1C(=O)CC(N(O)c2ccccc2)C1=O (configuration not stated)	x	-3.5%	x	x	x
COc1ccccc1CN(C)C(=O)C1COc2ccccc2O1 (configuration not stated)	7.08µM*	-3.3%	-9.9%	u	-2.0%
O=C(CN1C(=O)COc2ccccc21)Nc1ccc2c(c1)OCCO2	-10.7%	-8.0%	-2.7%	u	-3.2%
O=c1c2[nH]c3ccccc3c2ncn1C1CCCCC1	-24.1%	u	u	-9.4	-0.8%
Cc1onc(-c2ccccc2Cl)c1C(=O)N1CCN(C/C=C/c2ccccc2)CC1	-6.1%	u	u	-13.0	-3.1%
Cn1c(=O)c(-c2ccc(Cl)cc2)nc2cnc(Nc3ccccc3)nc21	x	20.3%	7.9%	x	x
Nc1nc2ncc(C(=O)c3cc(F)ccc3O)cc2s1	x	2.9%	x	x	x
COc1ccccc1N1CCN(S(=O)(=O)c2ccc3c(c2)CCCN3C(C)=O)CC1	x	x	8.1%[46 µM]	x	x
O=C(CCl)N1N=C(c2cccs2)CC1c1ccco1 (configuration not stated)	x	0.447µM*	x	x	x
CCOC(CNC(=O)c1ccc2c(c1)ncn2-c1cccc(F)c1)OCC	x	1.6%	x	x	x
CCN(CCCNC(=O)CN1N=C(c2ccc(OC)cc2)CCC1=O)c1cccc(C)c1	x	x	4.0%[46 µM]	x	x
CCOC(=O)CCCCC(=O)c1[nH]c(=O)[nH]c1CSc1nc(-c2ccccc2)c(C#N)c(=O)[nH]1	20µM*	7.94µM*	-0.9%	44.7	-4.7%
Cc1cccc(OCC(=O)NCc2ccc3c(c2)CCN3C(=O)c2ccccc2)c1	x	x	0.6%[46 µM]	x	x
CC(C)(C)OC(=O)N1CCC(C(=O)N2CCCCCC2)CC1	14.1µM*	12.8%	-6.1%	u	0.9%
SMILES	HPGD block	ALDH1A1 inh	LMNA splice mod	PNC inhibitor	ALOX12 inhib
Cc1nn(-c2ccccc2Cl)c(Cl)c1/C=N/Nc1cccc(C(=O)O)c1	12.6µM*	u	5.1%	-23.3	-6.3%
Cc1ccc(P(=Nc2ccccc2)(N2CCOCC2)N2CCOCC2)o1	-0.3%	3.9%	0.6%	-91.7*	4.4%
CC1CCN(C(=O)c2scc3c2OCCO3)CC1	15.8µM*	-2.0%	8.5%	-23.3	-4.7%
CCCCC(=O)NC(=S)NNC(=O)CC	-12.3%	22.4µM*	-5.8%	-94.1*	-3.5%
Cc1c(Cl)cc(C(C)(C)C)c(O)c1Cc1c(C)c(Cl)cc(C(C)(C)C)c1O	-0.8%	2.6%[13.5 µM]	x	x	-5.0%[11.4 µM]
O=C(c1ccc2c(c1)OCO2)N1CCN(c2ccc(C(F)(F)F)cn2)CC1	-28.6%	u	u	48.0	-0.3%
Nc1nc(-c2cccc(F)c2)cs1	x	-11.2%	1.9%[46 µM]	x	x
Cc1ccc(S(=O)(=O)NC(=S)NC2CCCCC2)cc1	x	35.5µM*	-9.5%[46 µM]	x	x
Cc1cc(C)cc(NC(=O)c2sc3nc(-c4ccccc4)cn3c2C)c1	x	x	-11.0%[46 µM]	x	x
Cc1ccc(S(=O)(=O)Nc2ccccc2/C=N/c2nc3ccccc3n2C(C)C)cc1	-18.5%	21.3%	u	-92.0*	-1.5%
Cc1csc(SCC(=O)NC23CC4CC(CC(C4)C2)C3)n1	28.2µM*	3.3%	10.6%	33.1	5.3%
O=C(c1csnn1)N1CCC2(CC1)CCN(c1ccccn1)CC2	-22.8%	u	x	x	-2.2%
C=CCN=C(CC)C1=C(O)CCCC1=O	x	0.2%	u	-108.6*	-7.4%
CC1CC2=C(NC(=S)NC2c2cccc(F)c2)/C(=C/c2cccc(F)c2)C1 (configuration not stated)	x	1.26µM*	u	x	x
COCCSc1nc2c(c(=O)[nH]c(=O)n2C)n1Cc1cccc(C)c1	u	14.1µM*	0.6%	-0.8	3.7%
C/C=C/c1ccc(OCCCCOc2ccccc2C(C)=O)c(OC)c1	14.1µM*	u	u	28.9	-0.7%
COc1cccc2cc(C(=O)NCCC3=CCCCC3)c(=O)oc12	x	10µM*	-17.8%[46 µM]	x	x
COc1ccc2c3c([nH]c2c1)[C@H]1C[C@@H]2[C@@H](C[C@@H](O)[C@H](OC)[C@H]2C(=O)O)CN1CC3	-8.3%	-11.0%[13.5 µM]	x	x	-2.5%[11.4 µM]
CN1/C(=C\C(=O)c2cccc(S(=O)(=O)N3CCCCC3)c2)C(C)(C)c2ccccc21	-29.9%	u	u	-88.0*	-1.0%
CC(C)[C@H](CN(N=O)[C@@H](Cc1ccccc1)CN(C)N=O)N(CCc1ccccc1)N=O	x	-4.2%	x	x	x
C/C(N[C@@H]1CSCC1O)=C1/C(=O)CC2[C@@H]1C2(C)C (some centres not stated)	-2.8%	8.91µM*	x	x	x
CCN(CC)CCCNC(=O)C1c2ccccc2C(=O)N(CCOC)C1c1ccc(F)cc1 (configuration not stated)	x	7.6%	x	x	x
CCCCCCn1c(CN2CCCCC2C)nc2c1c(=O)n(C)c(=O)n2C (configuration not stated)	-14.8%	u	-12.3%	20.6	3.1%
COCCCNC(=O)Cc1coc2ccc3ccccc3c12	x	2.6%	u	x	x
Cc1ccccc1Cn1cnc2nc3c(cc2c1=O)CC(C)CC3 (configuration not stated)	x	x	7.0%[46 µM]	x	x
COc1ccc(S(=O)(=O)NCc2ccco2)cc1-c1nnc2c3ccccc3c(C)nn12	5.01µM*	-16.9%	0.7%	14.7	2.6%

High-throughput results (PubChem)
